# Measured values published in PubChem BioAssay (NCI).
# “And” between values parts separate entries of the source, which are not always exact repeats. Equal entries are not always repeated. About 83,000 compounds went through this panel and 20% of them were active in at least one assay; those are over-represented in the sample as a whole.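 Growth was measured after 48 h exposure to one concentration of compound in 96-well plates. Values under 10 count as active.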 The source made the active and inactive calls.
# Key:
# Test in all cases: NCI-60 one-dose screen, 48 h (100 = growth as untreated, 0 = no growth, -100 = all killed)
# Conditions in all cases: 10 µM unless noted
# DU-145 prostate = system: DU-145 prostate
# K-562 leukemia = system: K-562 leukemia
# MALME-3M melanoma = system: MALME-3M melanoma
# MDA-MB-231 breast = system: MDA-MB-231 breast
# RXF 393 renal = system: RXF 393 renal
# SF-268 CNS = system: SF-268 CNS
# SF-295 CNS = system: SF-295 CNS
# SF-539 CNS = system: SF-539 CNS
# UACC-257 melanoma = system: UACC-257 melanoma
# M14 melanoma = system: M14 melanoma
SMILES,growth (DU-145 prostate),growth (K-562 leukemia),growth (MALME-3M melanoma),growth (MDA-MB-231 breast),growth (RXF 393 renal),growth (SF-268 CNS),growth (SF-295 CNS),growth (SF-539 CNS),growth (UACC-257 melanoma),growth (M14 melanoma)
O=c1c2ccccc2nc2n1Cc1nc3ccccc3c(=O)n1C2,96.4% (inactive) and 102% (inactive),107% (inactive) and 62.5% (inactive),80.1% (inactive) and 108% (inactive),99.2% (inactive) and 105% (inactive),107% (inactive) and 108% (inactive),87.5% (inactive) and 103% (inactive),105% (inactive) and 112% (inactive),99% (inactive) and 102% (inactive),98.3% (inactive) and 112% (inactive),89.3% (inactive) and 94.1% (inactive)
CCN1CCN(CCNc2nccc(-c3c(-c4cccc(O)c4)nc4sccn34)n2)S1(=O)=O,67.1% (inactive) and 55.1% (inactive),69.6% (inactive) and 62.7% (inactive),-11.1% (active) and -23.5% (active),64.7% (inactive) and 68.3% (inactive),42.8% (inactive) and 61.8% (inactive),86.2% (inactive),93.3% (inactive) and 98.9% (inactive),89.7% (inactive) and 87.3% (inactive),1.33% (active) and -7.98% (active),5.92% (active) and 8.15% (active)
CC(C)(C)c1ccc(O)c(CNC2CCCCC2)c1,130% (inactive) and 108% (inactive),48.7% (inactive) and 75.4% (inactive),115% (inactive) and 97.9% (inactive),101% (inactive) and 97.2% (inactive),96.5% (inactive) and 59.5% (inactive),114% (inactive) and 96.8% (inactive),104% (inactive),114% (inactive) and 95.6% (inactive),108% (inactive) and 95.2% (inactive),87.1% (inactive) and 101% (inactive)
C1CCCCNCCC1,118% (inactive),104% (inactive),106% (inactive),101% (inactive),103% (inactive),109% (inactive),104% (inactive),113% (inactive),100% (inactive),105% (inactive)
O[C@H](c1cc(C(F)(F)F)nc2c(C(F)(F)F)cccc12)[C@@H]1CCCCN1,67% (inactive) and 70.2% (inactive),8.6% (active) and 11.9% (inactive),89.6% (inactive) and 82.2% (inactive),15.1% (inactive) and 17.7% (inactive),44% (inactive) and 43.3% (inactive),57.9% (inactive) and 56.6% (inactive),93.6% (inactive),81.1% (inactive) and 75.6% (inactive),58.1% (inactive) and 75.4% (inactive),67.2% (inactive) and 71.8% (inactive)
CC(=O)NC(Cc1ccccc1)C(=O)Oc1ccc2ccccc2c1 (stereo not given),107% (inactive) and 109% (inactive),106% (inactive) and 113% (inactive),109% (inactive),104% (inactive) and 103% (inactive),113% (inactive) and 115% (inactive),100% (inactive),113% (inactive),91.6% (inactive) and 90% (inactive),104% (inactive) and 116% (inactive),109% (inactive) and 118% (inactive)
Oc1ccccc1/C=N\NC(=S)N/N=C/c1ccccc1O,55% (inactive) and 44.6% (inactive),26% (inactive),39.6% (inactive) and 42.9% (inactive),55% (inactive) and 44.2% (inactive),80.7% (inactive) and 63.9% (inactive),50% (inactive) and 37% (inactive),22.4% (inactive) and 30.6% (inactive),45.4% (inactive) and 23.2% (inactive),40.3% (inactive) and 34.2% (inactive),24.4% (inactive) and 24.5% (inactive)
